Activity calls are given as the source filed them. Rule for the calls: active = hit-call score of the fitted dose curve at least 0.9, where 1 is the maximum; inactive = score below 0.9.
Tests used:
[1] = read-out: Vascular cell adhesion molecule 1 (VCAM1), VCAM1 (gene 7412); test: BSK_4H_VCAM1: BioMAP Diversity Plus: 4H Assay for Vascular cell adhesion molecule 1 (VCAM1) Biomarker Activity (AID 2283033); conditions: primary human endothelial cells (HUVEC); actives raise or lower the signal
Summary of the method: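 HUVEC, 24 h post-dose; VCAM-1 by ELISA. Bidirectional curve fit vs DMSO baseline. Parallel SRB total-protein stain (0.1% SRB after 10% TCA fixation, 560 nm) for cytotoxicity.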

[2] = read-out: Interferon-gamma inducible Protein 10 (IP10), CXCL10 (gene 3627); test: BSK_BE3C_IP10: BioMAP Diversity Plus: BE3C Assay for Interferon-gamma inducible Protein 10 (IP10) Biomarker Activity (AID 2283034); conditions: primary human bronchial epithelial cells; actives raise or lower the signal
Summary of the method: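 ELISA readout of IP-10 in BE3C system: primary human bronchial epithelial cells, 24 h post-dosing; bidirectional curve fit vs DMSO baseline.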

[3] = read-out: Monokine induced gamma interferon (MIG), CXCL9 (gene 4283); test: BSK_BE3C_MIG: BioMAP Diversity Plus: BE3C Assay for Monokine induced gamma interferon (MIG) Biomarker Activity (AID 2283035); conditions: primary human bronchial epithelial cells; actives raise or lower the signal
Summary of the method: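 Dose cells (human primary bronchial epithelial), incubate 24 h, quantify MIG by ELISA, then fit concentration–response in both directions relative to DMSO control.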

[4] = read-out: Transforming growth factor beta 1 (TGFb1), TGFB1 (gene 7040); test: BSK_BE3C_TGFb1: BioMAP Diversity Plus: BE3C Assay for Transforming growth factor beta 1 (TGFb1) Biomarker Activity (AID 2283036); conditions: primary human bronchial epithelial cells; actives raise or lower the signal
Summary of the method: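 Read-out: ELISA for TGF-b1 in primary human bronchial epithelial cultures, 24 h post-dose. Bidirectional curve fitting vs DMSO control; gain or loss of signal both scored.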

[5] = read-out: Plasminogen activator inhibitor-1 (PAI1), SERPINE1 (gene 5054); test: BSK_BE3C_PAI1: BioMAP Diversity Plus: BE3C Assay for Plasminogen activator inhibitor-1 (PAI1) Biomarker Activity (AID 2283037); conditions: primary human bronchial epithelial cells; actives raise or lower the signal
Summary of the method: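 ELISA read-out of PAI-1 from human bronchial epithelial primary cells, 24 h post-dosing; bidirectional curve fit vs DMSO baseline, gain or loss of signal scored.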

[6] = read-out: urokinase plasminogen activator (uPA), PLAU (gene 5328); test: BSK_BE3C_uPA: BioMAP Diversity Plus: BE3C Assay for urokinase plasminogen activator (uPA) Biomarker Activity (AID 2283038); conditions: primary human bronchial epithelial cells; actives raise or lower the signal
Summary of the method: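 Bronchial epithelial cells (human, primary); chemical 24 h; uPA by ELISA; bidirectional fit vs DMSO. SRB (0.1%, after 10% TCA fixation, 560 nm) in parallel cultures for cytotoxicity.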

[7] = read-out: Urokinase-type plasminogen activator receptor (uPAR), PLAUR (gene 5329); test: BSK_BE3C_uPAR: BioMAP Diversity Plus: BE3C Assay for Urokinase-type plasminogen activator receptor (uPAR) Biomarker Activity (AID 2283039); conditions: primary human bronchial epithelial cells; actives raise or lower the signal
Summary of the method: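 ELISA readout of uPAR on human lung primary bronchial epithelial cells, 24 h post-dosing. Bidirectional curve fit relative to DMSO vehicle baseline; gain or loss of signal both scored.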

[8] = read-out: Interleukin-6 (IL6), IL6 (gene 3569); test: BSK_CASM3C_IL6: BioMAP Diversity Plus: CASM3C Assay for Interleukin-6 (IL6) Biomarker Activity for (AID 2283040); conditions: primary human coronary artery smooth muscle cells; actives raise or lower the signal
[9] = read-out: Tissue plasminogen activator (tPA), PLAT (gene 5327); test: BSK_BE3C_tPA: BioMAP Diversity Plus: BE3C Assay for Tissue plasminogen activator (tPA) Biomarker Activity (AID 2283041); conditions: primary human bronchial epithelial cells; actives raise or lower the signal
Summary of the method: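 ELISA read-out of tPA on human primary bronchial epithelial cells, 24 h post-dosing; bidirectional fit vs DMSO negative control/baseline.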

[10] = read-out: Interleukin-8 (IL8), CXCL8 (gene 3576); test: BSK_CASM3C_IL8: BioMAP Diversity Plus: CASM3C Assay for Interleukin-8 (IL8) Biomarker Activity (AID 2283042); conditions: primary human coronary artery smooth muscle cells; actives raise or lower the signal;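 note: IL-8 protein level quantified by ELISA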
[11] = read-out: Human Leukocyte Antigen - DR isotype (HLADR), HLA-DRA (gene 3122); test: BSK_CASM3C_HLADR: BioMAP Diversity Plus: CASM3C Assay for Human Leukocyte Antigen - DR isotype (HLADR) Biomarker Activity (AID 2283043); conditions: primary human coronary artery smooth muscle cells; actives raise or lower the signal;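 note: cell-surface HLA-DR protein level quantified by ELISA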
[12] = read-out: Macrophage colony-stimulating factor (MCSF), CSF1 (gene 1435); test: BSK_CASM3C_MCSF: BioMAP Diversity Plus: CASM3C Assay for Macrophage colony-stimulating factor (MCSF) Biomarker Activity (AID 2283044); conditions: primary human coronary artery smooth muscle cells; actives raise or lower the signal;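 note: M-CSF protein amount quantified by ELISA after 24 h exposure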
[13] = read-out: Low-density lipoprotein receptor (LDLR), LDLR (gene 3949); test: BSK_CASM3C_LDLR: BioMAP Diversity Plus: CASM3C Assay for Low-density lipoprotein receptor (LDLR) Biomarker Activity (AID 2283045); conditions: primary human coronary artery smooth muscle cells; actives raise or lower the signal;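 note: LDLR protein level on the cell surface quantified by ELISA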
[14] = read-out: Monocyte Chemoattractant Protein-1 (MCP1), CCL2 (gene 6347); test: BSK_CASM3C_MCP1: BioMAP Diversity Plus: CASM3C Assay for Monocyte Chemoattractant Protein-1 (MCP1) Biomarker Activity (AID 2283046); conditions: primary human coronary artery smooth muscle cells; actives raise or lower the signal;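 note: MCP-1 level quantified by ELISA 24 h after dosing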
[15] = BSK_CASM3C_Proliferation: Cell Proliferation Assessment in the BioMAP Diversity Plus: CASM3C Assay (AID 2283047); conditions: primary human coronary artery smooth muscle cells;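 note: sulforhodamine B total protein stain as relative cell number at 560 nm; sub-confluent cells exposed 48 h before staining; fitted both ways against DMSO so gain or loss of cell number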
[16] = read-out: Monokine induced gamma interferon (MIG), CXCL9 (gene 4283); test: BSK_CASM3C_MIG: BioMAP Diversity Plus: CASM3C Assay for Monokine induced gamma interferon (MIG) Biomarker Activity (AID 2283048); conditions: primary human coronary artery smooth muscle cells; actives raise or lower the signal;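 note: MIG protein level measured by ELISA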
[17] = read-out: serum amyloid A (SAA), SAA1 (gene 6288); test: BSK_CASM3C_SAA: BioMAP Diversity Plus: CASM3C Assay for serum amyloid A (SAA) Biomarker Activity (AID 2283049); conditions: primary human coronary artery smooth muscle cells; actives raise or lower the signal;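 note: SAA protein level quantified by ELISA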
[18] = BSK_CASM3C_SRB: Viability Assessment in the BioMAP Diversity Plus: CASM3C Assay (AID 2283050); conditions: primary human coronary artery smooth muscle cells;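 note: total protein by SRB staining as cytotoxicity measure in parallel cultures; cells exposed to compound for 24 h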
[19] = read-out: Thrombomodulin, THBD (gene 7056); test: BSK_CASM3C_Thrombomodulin: BioMAP Diversity Plus: CASM3C Assay for Thrombomodulin Biomarker Activity (AID 2283051); conditions: primary human coronary artery smooth muscle cells; actives raise or lower the signal;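 note: thrombomodulin protein level measured by ELISA 24 h after dosing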
[20] = read-out: Tissue Factor, F3 (gene 2152); test: BSK_CASM3C_TissueFactor: BioMAP Diversity Plus: CASM3C Assay for Tissue Factor Biomarker Activity (AID 2283052); conditions: primary human coronary artery smooth muscle cells; actives raise or lower the signal;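 note: cell surface tissue factor protein level read by ELISA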

Measured: AC50

O=C(O)CC(O)(CC(=O)O)C(=O)O
inactive: all assays above

CCCC[C@H]1CN(CC2CCOCC2)C(=O)OC12CCN(C1(C)CCN(C(=O)c3c(C)ncnc3C)CC1)CC2
inactive: all assays above

C/C=C/C=C/C(=O)O
inactive: all assays above

CCCC(=O)O
inactive: all assays above

CCOCCOCCO
inactive: all assays above

CN(C)C(=O)NC1(c2ccccc2)CCN(CC[C@@]2(c3ccc(F)c(F)c3)CN(C(=O)c3ccccc3)CCO2)CC1
inactive: all assays above

CN(C)C(=O)NC1(c2ccccc2)CCN(CCC[C@]2(c3ccc(Cl)c(Cl)c3)CCCN(C(=O)c3ccccc3)C2)CC1
active: [13] 5 µM | [14] 0.037 µM
inactive: all other assays above

CC1(C)C(=O)NC(=O)N1CO
inactive: all assays above

CSc1ccc(Oc2ccc(S(N)(=O)=O)cc2CN(C)C)cc1C
active: [15] 20 µM
inactive: all other assays above

CC(C)(O)c1ccc(CNC(=O)c2cccnc2Oc2ccc(F)cc2)cc1
active: [11] 2.12 µM
inactive: all other assays above

COc1ccc(C(=O)Nc2nc3ccccc3c(NCc3ccccc3)c2C#N)cc1
active: [13] 9.66 µM
inactive: all other assays above

NC=O
inactive: all assays above

CCN(CC)CCOc1ccc(C(=C(Cl)c2ccccc2)c2ccccc2)cc1
inactive: [19]
active: [1] 11.6 µM | [2] 15.3 µM | [3] 25.7 µM | [4] 16.1 µM | [5] 26.1 µM | [6] 26 µM | [7] 26.3 µM | [8] 31.6 µM | [9] 11.1 µM | [10] 32 µM | [11] 23.9 µM | [12] 26.2 µM | [13] 30.6 µM | [14] 33 µM | [15] 15 µM | [16] 31.5 µM | [17] 25.9 µM | [18] 28 µM | [20] 31.8 µM

O=C1CCCCC1
active: [19] 194 nM
inactive: all other assays above

Reference: PubChem BioAssay (EPA / NIEHS)
